# FBW7 act – FBW7 E3 ligase activators, primary screen, biochemical, AlphaScreen, human. F-box/WD repeat-containing protein 7 (Homo sapiens), Q969H0. AlphaScreen FBW7–phospho-cyclin E peptide binding, activator screen. normalized activity (activation), % at 26.1 µM. 650,000 compounds, 0.13% hits; in the data active means normalized activity above about 1.9%;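 further: purified mutant Fbw7 with reduced substrate affinity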
# MITF inh – MITF inhibitors, primary screen, biochemical, AlphaScreen, human; Microphthalmia-associated transcription factor (Homo sapiens), O75030; 650,000 compounds, 0.91% hits; AlphaScreen MITF homodimerization, bead proximity signal; inhibition, % at 2.6 µM; in the data active means inhibition above about 50%
# GPR151 activ – activators of human GPR151, primary screen, cell-based, PathHunter beta-arrestin, luminescence; AID 1508602, 2020; PathHunter beta-arrestin GPR151 cells; activation, % at 11.2 µM; 650,000 compounds, 1% hits; in the data active means activation above about 4.9%
# TEAD-YAP inh – TEAD-YAP interaction inhibition, primary screen, TEAD-YAP interaction inhibitor project, luminescence, HEK-TIYL cells; TEAD-Gal4/YAP UAS-luciferase luminescence; inhibition, % at 9.12 µM; 640,000 compounds, 1.4% hits; in the data active means inhibition above about 32%
# GPR151 conf act – GPR151 activators, triplicate retest, confirmation, cell-based, PathHunter beta-arrestin, luminescence; GPR151 PathHunter beta-arrestin cells, 90 min; % of EA-reagent control over plate median; activation, % at 11.2 µM; 6,700 tested, under 10 active; shares compounds with GPR151 activ;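 active means mean percent activation across replicates above the confirmation screen cutoff of 4.91%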
# GPR119 counter – GPR119 activators in beta-arrestin cells, counter-screen for GPR151 activator project, cell-based, PathHunter beta-arrestin, luminescence, triplicate; AID 1508611, 2020; 6,700 compounds, 0.3% hits; shares compounds with GPR151 activ; 90 min; 0 = compound-well median, 100 = enzyme-acceptor control; activation, % at 11.2 µM;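 active means mean percent activation in the counterscreen above 29.09%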;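 further: counterscreen on off-target GPR119 to flag nonselective hits from the GPR151 activator screen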
# Target sequence (Q8TDV5 whole entry, looked up): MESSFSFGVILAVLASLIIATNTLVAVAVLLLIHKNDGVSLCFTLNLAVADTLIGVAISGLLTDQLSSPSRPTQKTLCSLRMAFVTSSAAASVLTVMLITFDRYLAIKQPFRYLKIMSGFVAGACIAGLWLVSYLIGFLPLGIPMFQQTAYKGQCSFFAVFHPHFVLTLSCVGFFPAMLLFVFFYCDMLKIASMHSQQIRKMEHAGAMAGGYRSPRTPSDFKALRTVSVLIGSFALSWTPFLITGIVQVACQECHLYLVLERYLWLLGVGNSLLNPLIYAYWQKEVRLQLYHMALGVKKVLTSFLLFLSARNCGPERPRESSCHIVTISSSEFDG
# Numbers stand for hits; . = inactive; / = not tested or not shown. In the library only some 3.5% were active in any assay of this set; here they are far more common.
SMILES,FBW7 act,MITF inh,GPR151 activ,TEAD-YAP inh,GPR151 conf act,GPR119 counter
CCC(C)NC(=O)c1cc(=O)[nH]c2ccc(Br)cc12 (configuration not stated),.,.,8.8,.,.,32.5
CC(C)CC(NC(=O)C(C)NC(=O)CNC(=O)C(NC=O)C(C)C)C(=O)NC(C)C(=O)NC(C(=O)NC(C(=O)NC(C(=O)NC(Cc1c[nH]c2ccccc12)C(=O)NC(CC(C)C)C(=O)NC(Cc1c[nH]c2ccccc12)C(=O)NC(CC(C)C)C(=O)NC(Cc1c[nH]c2ccccc12)C(=O)NC(CC(C)C)C(=O)NC(Cc1c[nH]c2ccccc12)C(=O)NCCO)C(C)C)C(C)C)C(C)C (configuration not stated),.,.,23.5,84.3,13.5,112.6
NC(=O)c1cc2c(ccc3ccccc32)oc1=Nc1ccccc1,.,.,5.2,.,.,.
O=S(=O)(CCN1CCc2nc(-c3cccnc3)nc(N3CCCC3)c2C1)c1ccccc1,.,.,8.4,.,.,.
O=C(N1CCCCCC1)N1CCN(C(=O)N2CCOCC2)CC1,.,.,5.8,.,.,.
Cc1cc(C)cc(N(C(C)C(=O)O)S(C)(=O)=O)c1 (configuration not stated),.,.,5.5,.,.,.
Cc1ccccc1-n1c2nc(=O)[nH]c(=O)c-2cc2c(Cl)cccc21,.,.,8.3,.,.,.
O=C(NC1(C(F)(F)F)Oc2ccccc2O1)C(F)(F)F,.,.,6.2,.,.,.
N#C/C(=C\c1cccs1)C(=O)Nc1ccc([N+](=O)[O-])cc1Br,.,.,6.4,.,.,.
C/C=C/COC(=O)C1=C(C)NC(=O)NC1c1cc(Cl)c(O)c(OC)c1 (configuration not stated),.,.,.,.,/,/
CC(=O)c1cccc(NC(=O)COc2ccccc2[N+](=O)[O-])c1,.,.,6.2,.,.,.
COc1ccc(C23CC4CC(CC(C4)C2)C3)cc1[N+](=O)[O-],.,.,.,.,/,/
CCOC(=O)N1CCC(N2CCCC(CNC(=O)c3ccc(-c4ccccc4)cc3)C2)CC1 (configuration not stated),.,.,.,.,/,/
CSCCCNC(=O)c1cccc(OC2CCN(S(=O)(=O)N(C)C)CC2)c1,.,.,.,.,/,/
Nc1ccn(CC(=O)NCCCO)c(=O)n1,.,.,.,.,/,/
CCN(CC)C(=O)C1CCCN(c2cc(C(=O)NCc3nc4ccccc4[nH]3)ccn2)C1 (configuration not stated),.,.,6.6,.,.,.
CCOC(=O)C1CCCN(C(=O)c2cccc(-n3c(=S)[nH]c4cc(Cl)ccc4c3=O)c2)C1 (configuration not stated),.,.,6.6,.,.,.
CC(=O)c1ccc(NC(=O)C23CCC(C)(C(=O)O2)C3(C)C)cc1 (configuration not stated),.,.,.,.,/,/
COc1ccc(S(=O)(=O)Nc2ccc(-c3cn4ccsc4n3)cc2)cc1C,.,.,13,.,.,.
CC(=O)c1sc(N2N=C(c3cccs3)CC2c2ccco2)nc1C (configuration not stated),.,.,.,.,/,/
O=C(CN1CCCc2ccccc21)Nc1ccc(Br)cc1,.,.,12,.,.,.
COc1ccc(N2CCCC2=O)cc1,.,.,.,.,/,/
O=C1C(c2ccc(F)cc2)N(C2CCCCCCC2)C(=O)CN1C1CCCCCC1 (configuration not stated),.,.,8.2,.,.,.
FC(F)(F)c1ccc(Cn2cnc3c(Nc4ccccc4)nc(Nc4ccccc4)nc32)cc1,.,.,6.2,.,.,.
Cc1cccc(NC(C)C(=O)N/N=C/c2cc(Br)cc([N+](=O)[O-])c2O)c1 (configuration not stated),.,.,.,.,/,/
SMILES,FBW7 act,MITF inh,GPR151 activ,TEAD-YAP inh,GPR151 conf act,GPR119 counter
CN1CCCN(Cc2ccc(F)cc2)CC1,.,.,6.0,.,.,.
COc1ccc(-c2noc(N3CCC(C(=O)NC(C)CCc4ccccc4)CC3)n2)cc1 (configuration not stated),.,.,5.1,.,.,.
Cc1c(C(=O)N2CCC[C@H]2C(N)=O)sc2ncnc(N3CCCCCC3)c12,.,.,.,.,/,/
NC(=O)C1(N2CCCCC2)CCN(C(=O)Nc2ccc(F)cc2F)CC1,.,.,5.9,.,.,.
O=C(c1ccco1)N1C2CCC1CC(c1ccc(F)cc1)C2 (configuration not stated),.,.,8.6,.,.,.
Cc1cccc(NC(=O)C2CCCN(S(=O)(=O)c3ccc4[nH]c(=O)ccc4c3)C2)n1 (configuration not stated),.,.,5.3,.,.,.
COCC(C)NC(=O)CSc1nnnn1-c1ccc(O)cc1 (configuration not stated),.,.,.,.,/,/
O=C(Nc1ncc([N+](=O)[O-])s1)c1cccnc1,.,.,.,.,/,/
CN(CCO)CC(O)Cn1c2ccccc2c2ccccc21 (configuration not stated),.,.,.,.,/,/
COc1ccc(-c2nc(Nc3ccc(N4CCOCC4)cc3)c3ncn(Cc4ccc(C(F)(F)F)cc4)c3n2)cc1,.,.,11.6,.,.,.
CC(C)n1nccc1-c1nnc(NC(=O)c2ccc(Cl)cc2Cl)o1,.,.,.,.,/,/
COc1ccc(C)cc1N(CC(N)=O)S(C)(=O)=O,.,.,7.7,.,.,.
COC(=O)C1=CN(C(C)C)C=C(C(=O)OC)C1c1ccccc1OCc1ccccc1,.,.,.,.,/,/
Cc1n[nH]c(C)c1CCC(=O)N/N=C/c1ccc(Cl)cc1,.,.,6.0,.,.,.
COc1ccc(Nc2nc(C)cc(NCC3CCCO3)n2)cc1 (configuration not stated),.,.,.,.,/,/
c1ccc(CN2CCc3nnc(C4CCCO4)n3CC2)cc1 (configuration not stated),.,.,.,.,/,/
C/C(=N\NS(=O)(=O)c1ccc(C)cc1)c1c(O)c2ccccc2oc1=O,.,.,.,.,/,/
Cc1cc(NCc2ccccc2)nc(-c2ccccc2)n1,.,.,5.2,.,.,.
CC(=O)c1nn(-c2cccc(Cl)c2)cc1C(=O)c1cccs1,.,.,6.4,.,.,.
CC(C)NC(=O)c1ccc(COCC(F)(F)F)cc1,.,.,.,.,/,/
COc1ccc(/C=C2\SC(=S)N(CCC(=O)NCCO)C2=O)cc1,.,.,5.1,.,.,.
COc1ccc(C(C[N+](=O)[O-])n2nc(C)cc2C)c(OC)c1 (configuration not stated),.,.,.,.,/,/
COc1cc(CN2CCC(c3nc(-c4ccccc4)no3)CC2)cc(OC)c1,.,.,.,.,/,/
COc1ccccc1CNC(=O)COc1cccc2ccccc12,.,.,5.6,.,.,.
CCCCn1c(CNC(=O)c2c(F)cccc2Cl)nnc1SCC(=O)Nc1sc2c(c1C(=O)OCC)CCC2,.,.,.,.,/,/

# High-throughput results from PubChem.
